gsp antag: antagonizes gsp, the McCune-Albright syndrome mutation; gsp-mutant cells, cAMP HTRF, 30 min; Potency, µM (doses to about 76.9 µM), usual class: inhibitors; 340,000 compounds, 0.4% hits; calls by dose curve; cell line not stated here;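 also: intracellular cAMP measured with PDE inhibitor Ro 20-1724 present during compound exposure; nearly all actives have a fitted effect of over 65% in size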
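HTRF cAMP measurement after 30 min RT detection following 30 min, 37C compound treatment alongside […] (added as 300 uM solution) in G418-selected cells seeded at 2000/well and grown 16–24 h.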
RXFP1 agonist: RXFP1 (human) receptor agonism | Q9HBX9 | HEK293T-RXFP1 cAMP TR-FRET, 30 min; response scale: percent of porcine relaxin response, buffer zero | Potency, µM (series often up to 57.5 µM), usual class: activators | 370,000 compounds, 0.3% hits | AID 2676; active = well fitted activation curve with a large enough effect; inconclusive = small, poorly fitted or top-dose-only effect; also: nearly all actives have a fitted effect of over 60% in size
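Agonist response is measured as cAMP accumulation in an RXFP1-transfected HEK293T line under PDE4 inhibition. Values are scaled between buffer-only and 29 nM porcine relaxin, and EC50s come from standard Hill equation fits.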
Akt phos inh: Akt phosphorylation inhibition | Neuro2A IGF-stimulated pAkt S473 HTRF, 20 min; hits give low values | activity change, % for hits at 50 µM | 360,000 compounds, 0.32% hits; in the data active = activity change below about -80%; inconclusive = mostly about -51% to -80%
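Neuro2A cells in DMEM with 0.5% FBS, overnight at 37 deg C, given compound at single 50 µM final, then IGF (6 nM final) for 20 min at 37 deg C. Lysed; phospho-Akt Ser473 by HTRF after 24 h, 665/615 ratio.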
gsp ag: activates gsp, the McCune-Albright syndrome mutation | AID 624287 | Potency, µM (series often up to 76.9 µM), hits mostly activators | 340,000 compounds, 0.13% hits | gsp mutant cells, cAMP HTRF, 30 min; active = well fitted activation curve with a large enough effect; inconclusive = small, poorly fitted or top-dose-only effect, or another doubt; inactive = no such curve, though single readings can be large or run the other way; cell line not stated here;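 also: phosphodiesterase inhibitor Ro 20-1724 added with compounds to block cAMP breakdown; nearly all actives have a fitted effect of over 60% in size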
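Cells stably selected in G418 were plated at 2000/well, grown 16-24 hr, then given compounds in DMSO with the PDE inhibitor […] (300 uM solution added) for 30 min at 37C; cAMP was read by HTRF.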
ClpP mod: qHTS Assay for Activators of ClpP; purified B. subtilis ClpP, FRET peptide cleavage, 20 min; Potency, µM (highest dose often 57.5 µM); 340,000 compounds, 1.9% hits; AID 651965, 2013; active = well fitted falling curve with a large enough effect; inconclusive = small, poorly fitted or top-dose-only effect; inactive = no such curve, though single readings can be large or run the other way; also: the source files actives as falling curves though it sought activators and does not explain the sign; nearly all actives have a fitted effect of over 65% in size
Target sequence (P80244 whole entry, looked up): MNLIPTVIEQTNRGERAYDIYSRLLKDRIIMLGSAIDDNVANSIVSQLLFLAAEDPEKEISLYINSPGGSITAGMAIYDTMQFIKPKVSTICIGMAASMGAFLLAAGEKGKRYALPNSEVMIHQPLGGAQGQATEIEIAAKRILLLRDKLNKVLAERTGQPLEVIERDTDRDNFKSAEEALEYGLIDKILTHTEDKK
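ClpP 10 microg/mL final, pH 8 Tris/KCl buffer with BSA, glycerol, Tween-20; compound pinned in; FRET-FV substrate; RT 20 min; Ex320/Em430; ΔFRET vs ADEP 5.8 microM, DMSO, no enzyme.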
RXFP1 antag: antagonists of human relaxin receptor RXFP1 | HEK293-RXFP1, relaxin-stimulated cAMP HTRF, 30 min; hits give low values | activity change, negative = inhibition, % at 57.5 µM | 350,000 compounds, 0.59% hits | AID 1259400;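 active = activity change of -60% or lower, but not beyond a set lower limit; inconclusive = change between -60% and -40%, or beyond the set limit; inactive = change above -40%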
Each line names hits and unclear results; the compound was inactive in the other large screens. This is a sample that favours compounds with a hit; in the whole collection about 2.7% have one here.

O=C1CCCc2c(O)cccc21	none (no result: gsp antag, RXFP1 agonist, Akt phos inh, gsp ag, ClpP mod)
CCOC(=O)C1=C(O)/C(=C\c2cc(C)n(-c3ccccc3F)c2C)N=C1C	none (no result: ClpP mod)
COc1ccccc1OC(C)C(=O)Nc1cccc(-c2nc3ccccc3o2)c1 (stereo not given)	ClpP mod inconclusive (no result: gsp antag, Akt phos inh, gsp ag, RXFP1 antag)
Cc1ccc2cc(CCNC(=O)c3cc4ccccc4o3)c(=O)[nH]c2c1C	gsp antag 35.5µM (no result: RXFP1 antag)
CCOc1cccc(C2c3c(-c4cc(C)ccc4O)n[nH]c3C(=O)N2Cc2ccco2)c1 (stereo not given)	RXFP1 antag -76 (no result: gsp antag, Akt phos inh, gsp ag)
C#CCOCCOCCOCCNc1nc(N2CCN(C(=O)Cn3cc(CC(C)O)nn3)CC2)nc(N2CCN(C(=O)[C@H](CCCCN)n3cc(CC(C)O)nn3)CC2)n1 (stereo not given in full)	none (no result: RXFP1 agonist, gsp ag, RXFP1 antag)
CCN(C(=O)CSc1nnc(Nc2ccccc2C)s1)C1CCS(=O)(=O)C1 (stereo not given)	ClpP mod 28.2µM
COc1ccc(C(NC(=O)c2c(F)c(F)c(F)c(F)c2F)c2ccccc2)cc1 (stereo not given)	gsp antag 32µM, RXFP1 antag inconclusive
CCOC(=O)c1c(NC(=O)CCC(=O)O)sc2c1CCCCC2	none
Brc1cc(Br)c2ncnc(N3CCCCC3)c2c1	RXFP1 agonist 25.1µM, Akt phos inh -82.3%, gsp ag 14.1µM
CC(C)NS(=O)(=O)c1cc(C(F)(F)F)ccc1/C=C/C(=O)O	none (no result: gsp antag, RXFP1 agonist, Akt phos inh, gsp ag, RXFP1 antag)
COC(=O)C1(C)CN(S(=O)(=O)c2ccc(C)cc2)c2cc(OC)ccc2C1=O (stereo not given)	ClpP mod 12.6µM
COc1cccc(/C=c2\s/c(=C\C(=O)C(C)(C)C)[nH]c2=O)c1	RXFP1 antag -90.6
Cc1cccc(N=C2NC(=O)/C(=C/C=C/c3ccco3)S2)c1	RXFP1 antag -73
Cc1ccc(N2C=Nc3ccc(C)c4nc(C)cc2c34)cc1	ClpP mod 22.4µM
O=C(NCCCN1CCN(c2ccccc2F)CC1)c1ccc2nc(N3CCCCC3)sc2c1	none (no result: gsp antag, Akt phos inh, gsp ag, RXFP1 antag)
Cc1cc(C)cc(OCCCC(=O)O)c1	Akt phos inh -106%
O=c1[nH]c(SCc2n[nH]c(=S)n2-c2ccccc2)nc2sc3c(c12)CCC3	RXFP1 antag -67.1
CCn1cc([N+](=O)[O-])c(C(=O)N2N=C(c3cccc4ccccc34)CC2c2ccccc2O)n1 (stereo not given)	gsp antag 28µM
Nc1ncnc2c1ncn2COC(CO)CO	none (no result: gsp antag, RXFP1 agonist, Akt phos inh, gsp ag, RXFP1 antag)
CN1CCN(c2ccc(NC(=O)COc3ccccc3[N+](=O)[O-])cc2)CC1	none (no result: gsp antag, ClpP mod)
Cc1cc(C=O)c(C)n1-c1ccc(Oc2ccc([N+](=O)[O-])cn2)cc1	none
CCOC(=O)c1oc2ccc(OC)cc2c1NC(=O)CN1CCN(C)CC1	gsp ag inconclusive, ClpP mod 16µM
COC(=O)C1(C)CCc2cc(OC)ccc2C1=O (stereo not given)	none
Cc1ccc2[nH]c(=S)cc(C)c2c1	none
CCCC(=O)NC1=C(C#N)C2(CCCCC2)Cc2ccccc21	none
CCOC(=O)c1cnc2ccc(C)cc2c1Nc1ccc(N2CCOCC2)cc1	gsp antag inconclusive, RXFP1 antag -101
CSc1nc(SCC(=O)NCc2ccco2)c2c3c(sc2n1)COC(C)(C)C3	none
CCC(C)(C(=O)NC1CCCCC1)N(C(=O)CNC(C)=O)c1c(C)n(C)n(-c2ccccc2)c1=O (stereo not given)	Akt phos inh -131.4%, gsp ag inconclusive
c1ccc(-c2ccccc2-c2nc(-c3cccnc3)no2)cc1	gsp ag inconclusive
CNC(=O)c1c[nH]n2c(=O)c(Cc3ccccc3F)c(C)nc12	gsp antag 11µM (no result: RXFP1 antag)
Cc1ccc2c(c1)c1c(n2CC(O)CNC2CCCC2)CCCC1 (stereo not given)	ClpP mod inconclusive, RXFP1 antag -82
O=C(Cn1cnc2nc3c(cc2c1=O)CCCC3)Nc1ccc(F)cc1Cl	none (no result: gsp antag, Akt phos inh, gsp ag)
CCN(CC)c1ccc(/C=N/n2c(-c3ccccc3Br)n[nH]c2=S)cc1	gsp antag inconclusive, RXFP1 antag -84.0
COC(=O)c1c(NC(NC(C)=O)C(Cl)(Cl)Cl)sc2c1CCCC2 (stereo not given)	RXFP1 antag -74
CCCc1nc2oc(C(=O)OCC)c(N)c2c2c1COC(C)(C)C2	gsp ag inconclusive, ClpP mod 14.1µM
Cc1ccc(Cc2c(-c3ccc(C)cc3)nc3c(Cl)cc(C(F)(F)F)cn23)cc1	none (no result: gsp antag, RXFP1 agonist, gsp ag, RXFP1 antag)
C/C=C(/C)C(=O)O[C@@H]1c2c(ccc3ccc(=O)oc23)OC(C)(C)[C@@H]1OC(C)=O	none (no result: RXFP1 agonist, gsp ag, RXFP1 antag)
S=c1nc(SCc2ccccc2)[nH]c2ccccc12	RXFP1 agonist 28.2µM (no result: ClpP mod)
C=CCn1c(=O)n([C@@H]2O[C@H](CO)[C@@H](O)[C@H]2O)c2nc(N)[nH]c(=O)c21	none (no result: gsp antag, RXFP1 agonist, Akt phos inh, gsp ag, ClpP mod)
COC(=O)c1ccccc1NC(=O)c1nn(C)c2c1COc1ccccc1-2	none (no result: gsp antag, Akt phos inh, gsp ag)
CCc1nc(N2CCN(C(=O)c3ccccc3)CC2)c(C#N)c2c1COC(C)(C)C2	ClpP mod 25µM
Cc1ccc(NC(=O)CCNC(=O)c2ccccc2Cl)cc1S(=O)(=O)N1CCCCCC1	none
COc1cc(CN2CC(=O)N(c3ccccc3Cl)C2=S)cc(OC)c1OC	gsp antag 35µM
CC(=O)NCCC(=O)Nc1sc2c(c1-c1nc3ccccc3[nH]1)CCCC2	ClpP mod inconclusive
COc1ccc(-c2ccc3nnc(SCC(=O)NCC4CCCO4)n3n2)cc1 (stereo not given)	RXFP1 agonist inconclusive, gsp ag inconclusive, ClpP mod inconclusive
CCOC(=O)c1[nH]c2ccc(F)cc2c1NC(=O)C(C)N1CCc2cc(OC)c(OC)cc2C1 (stereo not given)	ClpP mod 20µM
O=c1[nH]cnc2c1c(-c1ccccc1)cn2-c1ccccc1	RXFP1 antag -75 (no result: Akt phos inh)
O=C(/C=C/c1c(F)cccc1Cl)NCc1ccco1	ClpP mod 10µM
O=C(/C=C/c1ccc(O)c(O)c1)O[C@@H]1C[C@@](OC(=O)/C=C/c2ccc(O)c(O)c2)(C(=O)O)C[C@@H](O)[C@@H]1O	none (no result: gsp antag, RXFP1 agonist, Akt phos inh, gsp ag, ClpP mod)
Cc1ccc(-c2ccc3nnc(SCC(=O)NCC4CCCO4)n3n2)cc1 (stereo not given)	RXFP1 agonist 25µM
COc1cc2[nH]c(=O)n(CCC(=O)NCc3cccnc3)c(=O)c2cc1OC	ClpP mod 28µM
OCC[C@@H]1C[C@H](O)[C@@H](O)[C@]2(OCCc3cc(Cl)ccc32)O1	none (no result: gsp antag, RXFP1 agonist, gsp ag, RXFP1 antag)
CNc1ccc(/C=C2\C=Cc3ccccc32)cc1	none (no result: gsp antag, RXFP1 agonist, Akt phos inh, gsp ag, RXFP1 antag)

Screening results: PubChem, National Center for Advancing Translational Sciences (NCATS)
